Screening data: PubChem BioAssay, National Center for Advancing Translational Sciences (NCATS)
L3MBTL1 block: qHTS Assay for the Inhibitors of L3MBTL1 | Lethal(3)malignant brain tumor-like protein 1 (Homo sapiens), Q9Y468 | AlphaScreen L3MBTL1–H3K9me1 peptide binding | Potency, µM (doses to about 57.1 µM), hits mostly inhibitors | 230,000 tested, 0.66% active | AID 485360, 2010; note: nearly all actives have a fitted effect of over 60% in size
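Read-out is AlphaScreen signal from streptavidin donor and nickel chelate acceptor beads (10 ug/mL final each) bridging L3MBTL1 (50 nM) and biotinylated K9-monomethylated H3(1-15) peptide (75 nM), after 30 min compound exposure at room temperature.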
G9a inh: qHTS Assay for Inhibitors of Histone Lysine Methyltransferase G9a; Histone-lysine N-methyltransferase EHMT2 (Homo sapiens), Q96KQ7; G9a H3K9 monomethylation, AlphaScreen, 2 h; Potency, µM (titrated, usually from 102 µM), actives largely listed as inhibitors; 350,000 tested, 8.8% active; AID 504332, 2011; note: nearly all actives have a fitted effect of over 75% in size
Target sequence (Q96KQ7 913-1193 limits assumed): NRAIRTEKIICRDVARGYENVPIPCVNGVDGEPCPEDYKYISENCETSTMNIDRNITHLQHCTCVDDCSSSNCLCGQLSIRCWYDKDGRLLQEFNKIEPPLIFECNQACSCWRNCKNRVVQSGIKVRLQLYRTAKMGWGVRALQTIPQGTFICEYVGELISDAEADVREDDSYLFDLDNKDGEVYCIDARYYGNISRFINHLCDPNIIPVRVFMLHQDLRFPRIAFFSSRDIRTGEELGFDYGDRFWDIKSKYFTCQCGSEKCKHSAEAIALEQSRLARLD
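Using a bead-based AlphaScreen, monomethylated H3K9 product from 2 h room-temperature reactions (G9a 20 nM, peptide 500 nM, SAM 20 uM) was detected with 0.5 ug/mL rabbit anti-H3K9me1 antibody.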
BAZ2B block: qHTS Assay for Inhibitors of BAZ2B; Potency, µM (top dose mostly 114 µM), most hits filed as inhibitors; Bromodomain adjacent to zinc finger domain protein 2B (Homo sapiens), Q9UIF8; AID 504333, 2011; AlphaScreen BAZ2B-H3K14Ac peptide displacement; 360,000 tested, 4.4% active; note: nearly all actives have a fitted effect of over 60% in size
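AlphaScreen displacement of biotin-H3(5-23)K14Ac peptide (50 nM final) from BAZ2B (50 nM final) in PBS pH 7.4, 0.01% Tween-20; complex preformed 30 min RT, then compounds (top 110 uM) 30 min RT, beads 20 min dark.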
Sfp inh: qHTS Assay for Inhibitors of Bacillus subtilis Sfp phosphopantetheinyl transferase (PPTase); 4'-phosphopantetheinyl transferase ffp (Bacillus subtilis), Q9F4F7; 310,000 tested, 3.5% active; Biochemical Sfp PPTase activity, qHTS; Potency, µM, hits mostly inhibitors;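 note: the enzyme is Sfp with the accession as filed and its product quenches rhodamine fluorescence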
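Step 1, compound plus 15 nM Sfp-PPTase, 15 min, room temperature. Step 2, add rhodamine-CoA (5 uM) and BHQ-2-YbbR (12.5 uM). Step 3, read 525/598 nm fluorescence at 0 and 30 min.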
JMJD2A Tudor inh: qHTS Assay for Inhibitors of JMJD2A-Tudor Domain; AID 504339, 2011; AlphaScreen JMJD2A-Tudor / H3K4me3 peptide binding; Lysine-specific demethylase 4A (Homo sapiens), O75164; 390,000 tested, 4.4% active; Potency, µM (highest dose often 114 µM), usual class: inhibitors; note: nearly all actives have a fitted effect of over 50% in size
HP1b binding inh: HTS for Inhibitors of HP1-beta Chromodomain Interactions with Methylated Histone Tails | Chromobox protein homolog 1 (Homo sapiens), P83916 | AlphaScreen HP1-beta / biotin-H3K9me3 peptide binding | Potency, µM (top dose mostly 114 µM), most hits filed as inhibitors | 390,000 tested, 0.56% active; note: nearly all actives have a fitted effect of over 70% in size
Target sequence (P83916 whole entry, looked up): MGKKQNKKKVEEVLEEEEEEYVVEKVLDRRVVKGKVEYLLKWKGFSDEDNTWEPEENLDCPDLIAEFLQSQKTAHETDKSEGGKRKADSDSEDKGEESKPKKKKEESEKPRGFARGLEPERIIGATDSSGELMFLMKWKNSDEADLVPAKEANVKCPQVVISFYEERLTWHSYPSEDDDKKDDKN
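Compound inhibition of the preformed complex between 50 nM HP1-beta and 50 nM biotinylated H3K9me3 peptide was read by AlphaScreen. Buffer was PBS pH 7.4 with 0.01% Tween-20. Incubations ran 30 min at room temperature, with 10 ug/mL donor/acceptor beads.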
Each line names hits and unclear results; the compound was inactive in the other large screens. An excerpt weighted towards active compounds, which were near 12% of everything screened. Calls come from the whole dose curve; as a rule, active = well fitted curve in the direction sought with a large enough effect; inconclusive = small, poorly fitted or top-dose-only effect, or another doubt; inactive = no such curve, though single readings can be large; an effect the other way counts as inactive or inconclusive.

COc1ccc(Sc2nc(-c3ccccn3)ncc2OC)cc1	L3MBTL1 block 3.5µM, BAZ2B block 28µM, JMJD2A Tudor inh inconclusive
Cn1c(=O)[nH]c(=O)c2c1nc(SCCO)n2Cc1ccccc1Cl	G9a inh 44.7µM, JMJD2A Tudor inh inconclusive
COc1ccc(NC(=O)c2cc(-c3ccc(F)cc3)no2)cc1OC	G9a inh inconclusive, JMJD2A Tudor inh inconclusive (no result: L3MBTL1 block, Sfp inh)
CC(C)(C)OC(=O)Cc1nnc(-c2cc3ccccc3[nH]2)o1	none (no result: L3MBTL1 block, G9a inh, BAZ2B block, Sfp inh, HP1b binding inh)
COc1ccc(SCC(c2ccccc2)N2CCN(CC(C)C)CCC2=O)cc1 (centres undefined)	none (no result: L3MBTL1 block, G9a inh, BAZ2B block)
Cc1cc(C)nc(NCC(O)CNc2ccccc2C)n1 (centres undefined)	none
C=C(C)Cn1c(SCC(=O)c2ccccc2)nc2sc3c(c2c1=O)CCCC3	none (no result: L3MBTL1 block, Sfp inh)
COc1ccc(/C=N/N=C2\SCC(=O)N2c2c(C)n(C)n(-c3ccccc3)c2=O)cc1OC	G9a inh 8.9µM, BAZ2B block inconclusive
Cc1nc2nc(C)c(NS(=O)(=O)c3ccc(CC(C)C)cc3)c(=O)n2[nH]1	G9a inh 40µM (no result: L3MBTL1 block)
O=C(c1ccc([N+](=O)[O-])cc1)N1c2ncnn2C2(CCCCC2)[C@@H]2CCCC[C@@H]21	none (no result: L3MBTL1 block, Sfp inh)
Cc1nc(N2CCCC2)ncc1C(=O)N1CCN(c2ccc(Cl)cc2)CC1	BAZ2B block 79.4µM (no result: L3MBTL1 block, Sfp inh)
Oc1ccc(C2C[C@H]3CC[C@@H]2C3)cc1O (some centres undefined)	G9a inh 1µM, BAZ2B block inconclusive, Sfp inh 22µM, JMJD2A Tudor inh 20µM, HP1b binding inh 79µM (no result: L3MBTL1 block)
Cc1ccc(Nc2nc(CSc3nnc(-c4ccncc4)n3C)cs2)cc1	G9a inh 39.8µM, Sfp inh 39.8µM
O=S1(=O)CCN(Cc2cccc(C(F)(F)F)c2)CC1	none
CC#Cc1cc2c(cc1O)CCC1C2CCC2(C)C(O)CCC12 (centres undefined)	JMJD2A Tudor inh 79.4µM, HP1b binding inh inconclusive (no result: L3MBTL1 block, G9a inh, BAZ2B block, Sfp inh)
CCN(CC)S(=O)(=O)c1ccc(OCCNS(C)(=O)=O)cc1	JMJD2A Tudor inh 11.2µM (no result: L3MBTL1 block)
Cc1ccc(S(=O)(=O)N2CCCCC2)cc1NC(=O)COC(=O)C1CC2C=CC1C2 (centres undefined)	none
O=C(N/N=C/c1cccnc1)c1cc(O)c(O)c(O)c1	G9a inh 32µM, BAZ2B block 45µM, Sfp inh 40µM, JMJD2A Tudor inh 28µM, HP1b binding inh inconclusive (no result: L3MBTL1 block)
O=C(CNC(=O)c1ccncc1)Nc1ccc(F)c(F)c1	none (no result: L3MBTL1 block)
Oc1ccccc1CNCCCN1CCOCC1	G9a inh 8.9µM, BAZ2B block inconclusive, JMJD2A Tudor inh 4.5µM
CCCN(CCC)CCCNC(=O)C1CCCN(S(=O)(=O)c2cccc3nsnc23)C1 (centres undefined)	none (no result: L3MBTL1 block, BAZ2B block, Sfp inh)
Cn1cccc1C(=O)N1CCC2(CCN(Cc3nccs3)CC2)CC1	none (no result: L3MBTL1 block, BAZ2B block, JMJD2A Tudor inh, HP1b binding inh)
COc1ccc(Nc2nc3c(C)cccn3c(=O)c2C=O)cc1	none (no result: L3MBTL1 block)
CC(=O)c1cccc(S(=O)(=O)NCCCN2CCOCC2)c1	G9a inh 1.4µM (no result: Sfp inh)
COc1cc(-c2cc(OC)c3c(C)oc(C)c3c(=O)c2)ccc1OC(=O)c1ccccc1C	G9a inh inconclusive, JMJD2A Tudor inh inconclusive (no result: L3MBTL1 block, Sfp inh)
Nc1c(C(=O)O)cnc2c(-c3ccc(Cl)cc3)cnn12	G9a inh inconclusive, BAZ2B block 28µM, JMJD2A Tudor inh 28µM
CCOC(=O)/C(=N\Nc1cccc(Cl)c1)Sc1nnc(-c2ccc(OC)cc2)n1C	G9a inh 8.91µM
